This is an account of results in the supplement of paper PMC6555819.

One assay has as its system RXRa homodimer (NR concentration 180 nM). Put plainly: PBM binding z-score (relative to random genomic background probes); higher = stronger binding; sequences stand for … in GC…GCGATTGACAGCGTAGAATGAAGG
In short, it runs like this:
(§1)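 Custom Agilent 4×180K protein-binding microarrays carried double-stranded probes. Their 34-nt variable regions held direct-repeat seeds, single-nucleotide variants, half-site ablations and random human genomic background sequences. Arrays were incubated 1 h with ligand-free nuclear receptor dimers in PBS pH 7.4, 2% milk, 0.02% Triton X-100, 1 mM DTT, 0.2 mg/mL BSA and 0.4 mg/ml salmon testes DNA. Antibodies against each partner (one per run) detected binding, and scanned fluorescence was regression-normalized. Binding z-scores use random background probes as reference.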
On to ACTCAGAGGACAAAGGTCAGAGCTACGCCAGTGA, for which the PBM binding z-score came to 6.06.
Turning to CGTCCAAGGTCAAAGCTCAGTGAAGAGATGACGG, the PBM binding z-score turned out to be 5.49.
The sequence CCTACTGGGCCAGTCAGAGGTCATTGATCATATG yielded a PBM binding z-score of 3.71.
Consider CCTACTGGGCCATCAGGTCTTTGATATCAACGTT, for which the PBM binding z-score was -0.274.
ACTATTAGTTGATTTAGGGCAACCGATACGACGC came in with a PBM binding z-score of 0.356.
CCTCGGAGGACAGAAGGTTAGAGCTGTCCGCTTT gave a PBM binding z-score of -0.125.
The sequence CAGCCTAGGTCAGGGCCAGTGTAGGAGGAACGTT had a PBM binding z-score of 1.58.
Turning to GCTTACGGGTCAAAGGTTTTAGCATGAATAGAAT, the PBM binding z-score was found to be 6.49.
On to ATAGAAAGGTCGACGAGGTGAGTATACACCGTTT, for which the PBM binding z-score is 4.18.
Still for that read-out and setting: under TCTAGTTGGTCAAAGGTCACACAATCGAAATGCG stands 8.48; under CCTACTGGGCCAAAGGTCATCGATTCCAATGCTC, 7.08.
CAAACTAGGTCACAGAGGTCAAAGTGCGTGCGTA displayed a PBM binding z-score of 7.66.
Still for that read-out and setting: next, CGTCCAAGGTCAATGCTAGGTCAGCGAAAGCATT: 5.38; CCTACTGGCCCATTCAGAGGTCATTGATCATATG: 3.56.
Sequence ATCGAACGGTCGAAGGTGAGTATACCCACCCGAA gave a PBM binding z-score of 0.717.
In turn, CAAACTAGGTCACCGGAAGGTTAAAGTCCGCATG yielded a PBM binding z-score of 4.2.
The sequence ATCTCTAGGTAAAGTTCAGTGGAAGATCGATAGA yielded a PBM binding z-score of 1.11.
The same measure, in the same setting: under ATCTCTAGCTAAAAGTTCAGTGAATCCCGAGGAT stands 0.493.
CCTTACGGCTCACTCCAGGTTATAGCATCGGAGT displayed a PBM binding z-score of -0.0506.
The sequence AGAATGAGGTTAAGATCAGGGAAACAGAATACAT returned a PBM binding z-score of 2.58.
Still for that read-out and setting: under AGAATGAGCTTAAGATCAGGGAAACAGAATACAT stands -0.0967; under GCAGACAGGTGAAACGCAGGTAACTCTGGGTGGC, 0.337; under ACAGACAGGTGATGAAGGTAACTCAAGCTATCAT, 0.166.
For the sequence TCTGCTAGGCCAACGATGGTCAGCTAATCTGCTA, the PBM binding z-score is -0.518.
Still for that read-out and setting: next, GTACCAAGGTGAATAGGTCGTTGACGAGTAGGCG: 2.19; TCAGACAGGTGAAGTTAACTCAGGTACGCAGTCG: 0.838; GATACAGGGACAAGGCCAGAGTACGCGTATTGAT: 0.00121.
On the same count and under the same terms, next, ATCCCTAGGTAAGACTCAGTTCAGTGAAGAACGC: 0.0289; CCGACTGGGGCAAGGTTACGATAACGCACAGCCA: 1.47.
TAGCCTAGGTGATGCGGGCCAGTATAGTGTCGGC showed a PBM binding z-score of -0.304.
Still for that read-out and setting: next, ATCGAAAGCTCGACGAGGTGAGTATACACCGTTT: 0.189; GCGACTGGGGCATAGCAGGTTACCATAAGGTTGG: 0.456; TCTAGCAGGCCAGAGGGTCACTCATGAGGTACGG: 2.55.
Sequence CCTGATAGGTCAATGGTCAGCTAAAGCAGCTCGC came in with a PBM binding z-score of 3.76.
On to CCTACTGGGCCATTCGGAGGTCATTGATCATATG, for which the PBM binding z-score worked out at 2.38.
The sequence TGATATAGGTAAAAGGTGAAAGTCGGTGTGGTAA registered a PBM binding z-score of 2.92.
Regarding CGTCCAAGGTCAGCAGGTCTGTGAAAGCGACGTG, the PBM binding z-score is 3.69.
Still for that read-out and setting: under ACTAGCAGGCCAAGTTTGGGTCTCTCAAACAAAG stands -0.754; under TCTTGTAGATCAAAGGTTAAGAATGCCGAAGCCT, 3.46.

The subject of another assay is THRa:RXRa (NR concentration 90 nM, RXRa partner concentration 90 nM). The description is as above. In short, it runs like this:
as §1
ACTCAGAGGACAAAGGTCAGAGCTACGCCAGTGA yielded a PBM binding z-score of 3.44.
With CGTCCAAGGTCAAAGCTCAGTGAAGAGATGACGG, the PBM binding z-score turned out to be 3.63.
In turn, CCTACTGGGCCAGTCAGAGGTCATTGATCATATG returned a PBM binding z-score of 2.94.
On the same count and under the same terms, next, CCTACTGGGCCATCAGGTCTTTGATATCAACGTT: 0.487.
The same measure, in the same setting: next, ACTATTAGTTGATTTAGGGCAACCGATACGACGC: 1.52.
Regarding CCTCGGAGGACAGAAGGTTAGAGCTGTCCGCTTT, the PBM binding z-score amounted to 0.441.
Sequence CAGCCTAGGTCAGGGCCAGTGTAGGAGGAACGTT had a PBM binding z-score of 2.17.
Regarding GCTTACGGGTCAAAGGTTTTAGCATGAATAGAAT, the PBM binding z-score was 2.76.
For ATAGAAAGGTCGACGAGGTGAGTATACACCGTTT, the PBM binding z-score came out at 3.62.
The same measure, in the same setting: under TCTAGTTGGTCAAAGGTCACACAATCGAAATGCG stands 4.11; under CCTACTGGGCCAAAGGTCATCGATTCCAATGCTC, 3.65.
On the same count and under the same terms, next, CAAACTAGGTCACAGAGGTCAAAGTGCGTGCGTA: 4.92; CGTCCAAGGTCAATGCTAGGTCAGCGAAAGCATT: 4.61.
The sequence CCTACTGGCCCATTCAGAGGTCATTGATCATATG registered a PBM binding z-score of 3.04.
Regarding ATCGAACGGTCGAAGGTGAGTATACCCACCCGAA, the PBM binding z-score is -0.016.
CAAACTAGGTCACCGGAAGGTTAAAGTCCGCATG registered a PBM binding z-score of 3.84.
The same measure, in the same setting: under ATCTCTAGGTAAAGTTCAGTGGAAGATCGATAGA stands 1.3; under ATCTCTAGCTAAAAGTTCAGTGAATCCCGAGGAT, 0.457; under CCTTACGGCTCACTCCAGGTTATAGCATCGGAGT, 1.15.
Same read-out and setting: next, AGAATGAGGTTAAGATCAGGGAAACAGAATACAT: 2.67; AGAATGAGCTTAAGATCAGGGAAACAGAATACAT: -0.123; GCAGACAGGTGAAACGCAGGTAACTCTGGGTGGC: 0.963.
On the same count and under the same terms, next, ACAGACAGGTGATGAAGGTAACTCAAGCTATCAT: 0.289.
The sequence TCTGCTAGGCCAACGATGGTCAGCTAATCTGCTA gave a PBM binding z-score of -0.441.
In the case of GTACCAAGGTGAATAGGTCGTTGACGAGTAGGCG, the PBM binding z-score stood at 1.92.
The sequence TCAGACAGGTGAAGTTAACTCAGGTACGCAGTCG had a PBM binding z-score of 1.55.
Sequence GATACAGGGACAAGGCCAGAGTACGCGTATTGAT showed a PBM binding z-score of 0.874.
As for ATCCCTAGGTAAGACTCAGTTCAGTGAAGAACGC, the PBM binding z-score was found to be 0.832.
Take CCGACTGGGGCAAGGTTACGATAACGCACAGCCA: the PBM binding z-score came out at 1.28.
Sequence TAGCCTAGGTGATGCGGGCCAGTATAGTGTCGGC yielded a PBM binding z-score of -0.285.
Turning to ATCGAAAGCTCGACGAGGTGAGTATACACCGTTT, the PBM binding z-score amounted to 1.02.
Turning to GCGACTGGGGCATAGCAGGTTACCATAAGGTTGG, the PBM binding z-score was 2.44.
Regarding TCTAGCAGGCCAGAGGGTCACTCATGAGGTACGG, the PBM binding z-score was found to be 1.59.
Same read-out and setting: under CCTGATAGGTCAATGGTCAGCTAAAGCAGCTCGC stands 1.72; under CCTACTGGGCCATTCGGAGGTCATTGATCATATG, 2.83.
Turning to TGATATAGGTAAAAGGTGAAAGTCGGTGTGGTAA, the PBM binding z-score came out at 1.8.
The sequence CGTCCAAGGTCAGCAGGTCTGTGAAAGCGACGTG had a PBM binding z-score of 3.45.
ACTAGCAGGCCAAGTTTGGGTCTCTCAAACAAAG: the PBM binding z-score was -0.042.
The same measure, in the same setting: next, TCTTGTAGATCAAAGGTTAAGAATGCCGAAGCCT: 1.35.
